Rows were chosen to be rich in hits. Some 21% of all compounds tested hit in one or more screens of this group.
IL-1B inflam inh: qHTS for Inhibitors of Inflammasome Signaling: IL-1-beta AlphaLISA Primary Screen. THP-1 LPS/ATP IL-1B secretion, AlphaLISA, 16 h; hits give low values. 360,000 compounds, 4.7% hits. activity change, % at 57.5 µM; in the data active = activity change below about -50%; inconclusive = mostly about -30% to -49%; also: % is scaled to controls: 0 for no effect and ±100 for the full control effect
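THP-1 cells pretreated 1 hr with compounds (up to 57.5 uM final), then stimulated with LPS (250 ng/mL final) plus ATP (1.25 mM final); secreted IL-1B measured by AlphaLISA after 16 hr, decreased signal indicating inhibition.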
DT40 TDP1 no CPT: qHTS for Inhibitors of human tyrosyl-DNA phosphodiesterase 1 (TDP1): qHTS in cells in absence of CPT | DT40 Tdp1-/- hTDP1 cells, no CPT, ATP luminescence, 48 h | Potency, µM (titrated, usually from 46.2 µM), without a hit: at the highest dose activity change, negative = growth inhibition, usual class: inhibitors | 420,000 compounds, 15% hits | AID 686978, 2013; also: potency is read from the fitted curve at half-maximal effect; % is scaled to controls: 0 for no effect and ±100 for the full control effect; nearly all actives have a fitted effect of over 55% in size
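Camptothecin absent (DMSO only). Human TDP1-complemented DT40 knockout cells, 400 cells/well, 37 °C for minimum 48 hr; ATP measured via CellTiter-Glo, 30 min dark incubation, luminescence.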
DT40 TDP1 CPT: qHTS for Inhibitors of human tyrosyl-DNA phosphodiesterase 1 (TDP1): qHTS in cells in presence of CPT; chicken DT40 Tdp1-/-;hTDP1 cells + 20 nM CPT, ATP luminescence, 48 h; Potency, µM (titrated, usually from 46.2 µM), without a hit: at the highest dose activity change, negative = growth inhibition, hits mostly inhibitors; 420,000 compounds, 12% hits; also: potency is read from the fitted curve at half-maximal effect; % is scaled to controls: 0 for no effect and ±100 for the full control effect; nearly all actives have a fitted effect of over 55% in size
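Cell growth measured by CellTiter-Glo luminescence after a minimum 48 h, 37 C compound exposure with 20 nM CPT in Tdp1-knockout DT40 cells stably expressing hTDP1, seeded 400/well; qHTS titration format.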
DRD3 agonist: qHTS of D3 Dopamine Receptor Agonist: qHTS; 410,000 compounds, 0.58% hits; AID 652048, 2013; D(3) dopamine receptor (Homo sapiens), P35462; max activation, %; D3R DiscoveRx beta-arrestin cells, luminescence, 90 min; in the data active = max activation above about 30%; also: 0% is about no effect
Target sequence (P35462 whole entry, looked up): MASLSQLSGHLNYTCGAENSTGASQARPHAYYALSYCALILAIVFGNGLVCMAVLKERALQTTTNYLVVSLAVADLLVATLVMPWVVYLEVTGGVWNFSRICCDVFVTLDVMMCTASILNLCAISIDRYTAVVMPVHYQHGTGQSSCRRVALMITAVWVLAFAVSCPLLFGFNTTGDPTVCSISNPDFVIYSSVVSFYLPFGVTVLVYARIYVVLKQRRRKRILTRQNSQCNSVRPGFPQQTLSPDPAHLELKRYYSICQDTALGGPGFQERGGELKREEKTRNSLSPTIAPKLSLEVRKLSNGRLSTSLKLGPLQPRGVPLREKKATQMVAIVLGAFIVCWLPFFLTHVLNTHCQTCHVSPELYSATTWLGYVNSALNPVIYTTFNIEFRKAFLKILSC
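Agonist-mode cell screen: cells plated at 1500/well and incubated overnight at 37 °C, then exposed to library compounds for 90 min at 37 °C. Detection reagent was added for 30–60 min at room temperature, and luminescence was read.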
ClpP mod: qHTS Assay for Activators of ClpP; AID 651965, 2013; purified B. subtilis ClpP, FRET peptide cleavage, 20 min; Potency, µM (highest dose often 57.5 µM), for inactives: at the highest dose activity change, negative = active; ATP-dependent Clp protease proteolytic subunit (Bacillus subtilis (strain 168)), P80244; 340,000 compounds, 1.9% hits; active = well fitted falling curve with a large enough effect; inconclusive = small, poorly fitted or top-dose-only effect; inactive = no such curve, though single readings can be large or run the other way; also: potency is read from the fitted curve at half-maximal effect; the source files actives as falling curves though it sought activators and does not explain the sign; nearly all actives have a fitted effect of over 65% in size
Target sequence (P80244 whole entry, looked up): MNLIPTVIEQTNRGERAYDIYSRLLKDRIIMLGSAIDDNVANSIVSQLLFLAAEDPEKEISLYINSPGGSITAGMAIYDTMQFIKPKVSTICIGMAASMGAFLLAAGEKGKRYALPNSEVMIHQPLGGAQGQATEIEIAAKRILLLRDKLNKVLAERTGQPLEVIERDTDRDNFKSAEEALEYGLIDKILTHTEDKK
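Purified B. subtilis ClpP, 10 microg/mL final in Tris/HCl pH8 with KCl, BSA, glycerol and Tween-20, cleaved an Abz/nitrotyrosine-quenched decapeptide. Fluorescence (ex 320, em 430) was read at 0 and 20 min at room temperature. Delta was normalized to 5.8 microM ADEP and DMSO/no-enzyme controls.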
D3 antag: qHTS of D3 Dopamine Receptor Antagonist: qHTS; D(3) dopamine receptor (Homo sapiens), P35462; 360,000 compounds, 2.5% hits; max response, negative = inhibition, %; D3R cells, DiscoveRx beta-arrestin luminescence, antagonist mode; hits give low values; AID 652054, 2013; in the data active = max response below about -50%; inconclusive = no clear call, values can overlap the other calls; also: % is scaled to controls: 0 for no effect and ±100 for the full control effect
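Cells expressing the human receptor were seeded at 1500 cells/well, incubated overnight at 37 degrees C in 5% CO2, then exposed to library compounds with dopamine controls for 90 minutes at 37 degrees C before luminescent detection.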
Active calls of the source: *; ? = inconclusive; . = no result shown; [ ] = another dose, or the depositor's remark. Unless noted, calls follow the shape of the dose curve; as a rule, active = well fitted inhibition curve with a large enough effect; inconclusive = small, poorly fitted or top-dose-only effect; inactive = flat fitted curve, though single readings scatter.

SMILES | IL-1B inflam inh | DT40 TDP1 no CPT | DT40 TDP1 CPT | DRD3 agonist | ClpP mod | D3 antag
CCCCc1c(-c2ccc(F)cc2)ncn1CCc1ccccc1OC | ? | 21µM* | ? | 6 | 1% | 15
CCn1cc(C(C)NC(=O)Nc2ccc3c(c2)OCO3)c(C)n1 (centres undefined) | 3 | -2% | 4% | 5 | . | 5
CCCN1CCN(CCCNC(=O)c2ccc3c(c2)sc2nc(-c4ccc(C)cc4)cn23)CC1 | . | 1.2µM* | 1.3µM* | -16 | 4% | .
CC(OC(=O)c1ccco1)C(=O)Nc1ccc(Cl)cn1 (centres undefined) | 41 | -10% | -7% | -10 | . | 14
CCCn1c(=O)c2c(nc3n2CCCN3CCc2ccc(OC)c(OC)c2)n(C)c1=O | 1 | ? | ? | 2 | -1% | 25
O=C(c1ccc2c(c1)N(Cc1ccccc1F)C(=O)c1ccccc1S2=O)N1CCN(c2ccccc2)CC1 (centres undefined) | . | 16µM* | 23µM* | 7 | -1% | .
CC(C#N)(Nc1ccc(Cl)cc1)c1cccnc1 (centres undefined) | 8 | -11% | 3% | -18 | -4% | -61*
CCc1ccc(S(=O)(=O)c2nnn3c2nc(NC2CCCCCC2)c2sccc23)cc1 | . | 16µM* | ? | 0 | -13% | .
O=C1c2ccccc2C(=O)C1(CO)c1ccc(OC(F)F)cc1 | 14 | -1% | -21% | -1 | -2% | -9
O=S(c1ccccc1)C(c1ccccc1)c1ccccc1 (centres undefined) | 8 | ? | ? | 2 | 16µM* | -16
CCC1CCCCN1CCCNC(=O)c1cc2c(=O)[nH]c3ccccc3c2n1C (centres undefined) | -2 | 9% | 0% | -8 | 4% | 12
COc1ccc(NC(=O)CSc2ccc(F)cc2)cc1S(=O)(=O)N1CCCCC1 | -5 | -85% | 21µM* | -2 | 2% | -10
Cc1nc(CNS(=O)(=O)c2ccc3c(c2)CCCC3)cs1 | 17 | ? | 16µM* | 2 | 0% | -3
COc1cc(=O)[nH]c(SC(C)C(=O)Nc2nc3c(s2)CCCC3)n1 (centres undefined) | 34 | -15% | -19% | 22 | . | 16
CCS(=O)(=O)c1nc(S(=O)(=O)c2ccc(C)cc2)c(NC(C)c2ccccc2)s1 (centres undefined) | . | ? | ? | -15 | -3% | .
Cc1ccccc1N1CCN(C2CCCN(C(=O)CCC(=O)N(C)C)C2)CC1 (centres undefined) | -2 | 6% | 3% | -3 | 0% | 3
CO[C@@H]1[C@H](OC(=O)/C=C/C=C/C=C/C=C/C(=O)O)CC[C@]2(CO2)[C@H]1[C@@]1(C)O[C@@H]1CC=C(C)C | . | . | . | -15 | . | .
Cc1ccc(NC(=O)NNC(=O)c2cc3ccccc3cc2O)cc1C | 9 | 5% | -4% | -4 | 1% | -9
CCOc1ccc(-c2nnc(SCc3nc4ccccc4[nH]3)n2N)cc1 | -64* | -2% | -20% | 3 | -1% | -6
CC(Oc1ccc(Br)cc1)C(=O)N(Cc1ccccc1)c1c(N)n(Cc2ccccc2)c(=O)[nH]c1=O (centres undefined) | ? | 21µM* | 23µM* | -5 | 1% | -61*
CCN(CC)S(=O)(=O)c1ccc(NCC2COc3ccccc3O2)c([N+](=O)[O-])c1 (centres undefined) | -12 | 23µM* | 16µM* | -4 | 0% | -21
COC(=O)C1=C(C)N(Cc2ccccc2)C(=NCCN2CCOCC2)N[C@H]1CCc1ccccc1 | -18 | 23µM* | ? | -6 | -7% | 5
CN(C)c1ccc(N=Nc2nccs2)cc1 | -16 | ? | -9% | -13 | 1% | -82*
CCOc1ccc(NC(=O)COc2cccc3cccnc23)cc1S(=O)(=O)N1CCCC1 | -27 | 15µM* | ? | 11 | -4% | 11
CCc1ccc(S(=O)(=O)Nc2cccc(-c3ccc(OC)nn3)c2)s1 | . | 9.2µM* | 12µM* | -6 | -1% | .
SMILES | IL-1B inflam inh | DT40 TDP1 no CPT | DT40 TDP1 CPT | DRD3 agonist | ClpP mod | D3 antag
O=C1C=C(c2ccc3cc[nH]c3c2)C[C@@H](c2ccc3c(c2)OCO3)C1 | 2 | 10µM* | 1.8µM* | -10 | -12% | -8
CCOC(=O)N1CCN(C(=O)c2cc3ccc(OC)cc3[nH]2)CC1 | -5 | -11% | -28% | 8 | . | -7
CC(C)CCOCC(O)CCC(=O)NNC(=S)Nc1ccccc1 (centres undefined) | 11 | 0% | -14% | 1 | -3% | 9
COCCNc1nc2c(c(=O)n(Cc3cccc(Br)c3)c(=O)n2C)n1C | 26 | 23µM* | ? | -10 | -1% | -9
COC(=O)Cn1c(=NC(=O)c2ccc(OC)c(OC)c2)sc2cc(OC)ccc21 | 1 | ? | ? | -3 | ? | -3
COc1ccc(C(=O)Cn2c(NCCCO)nc3ccccc32)cc1 | ? | ? | ? | 2 | -1% | 2
CC1(C)CC(=O)C(C=NCCN2CCNCC2)=C(O)C1 | -22 | ? | -22% | -1 | . | -5
COc1cc2c(cc1OC)CN(c1ccc(C(N)=O)cc1[N+](=O)[O-])CC2 | ? | ? | ? | 6 | . | 13
O=C(NCc1ccco1)C1CC(c2cc(C(F)(F)F)cc(C(F)(F)F)c2)=NO1 (centres undefined) | 70 | 2.3µM* | 2.6µM* | -20 | 0% | 0
Cc1ccccc1NC(=O)NCC1CCCO1 (centres undefined) | -3 | -1% | 6% | 4 | 28µM* | -25
O=[N+]([O-])c1cc(-c2nc(-c3ccccc3)no2)ccc1N1CCCCC1 | . | ? | -17% | 1 | 0% | .
COCc1c(C#N)c(NCc2cc(OC)c(OC)c(OC)c2)nc(C)c1[N+](=O)[O-] | -25 | 21µM* | 18µM* | 7 | . | 10
CCCCN1C(Nc2ccccc2)=NC[C@@H]1C | 11 | -3% | -16% | 1 | 1% | 3
Cc1c(NC(=O)Nc2ccc(Cl)c(C(F)(F)F)c2)c(=O)n(-c2ccccc2)n1C | . | -21% | -25% | -11 | -2% | .
Nc1c(Cl)cc(C2=NCCn3nc4ccccc4c32)cc1Cl | -15 | ? | 23µM* | -6 | -3% | -22
CCOc1cc(C2NC(=O)c3c(sc4c3CCN(C)C4)N2)ccc1OC(=O)c1ccccc1Cl (centres undefined) | . | 2% | 5% | -11 | -1% | .
